# What was measured:
# Test in all cases: SPOT peptide array binding signal intensity (averaged, normalized) (arbitrary units (background-subtracted, floor 0; scale differs between SH3 domains)); higher = stronger binding of the SH3 domain to the peptide
# CaNbp2 = molecular target: CaNbp2
# Method: (§1)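 GST-tagged SH3 domains from S. cerevisiae (Sc), A. gossypii (Ag), C. albicans (Ca) and S. pombe (Sp) were incubated at 10 ug/ml overnight at 4 C on cellulose SPOT membranes carrying 292 synthetic 15-mer peptides mined from the S. cerevisiae proteome (cysteines replaced by serines). Binding was detected with anti-GST antibody, HRP secondary and chemiluminescence, quantified with Genespotter, and reported as normalized spot intensities averaged over biological replicates.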
# CaRvs167 = molecular target: CaRvs167
# Method: as §1
# CaRvs167-3 = molecular target: CaRvs167-3
# Method: as §1
# CaSho1 = molecular target: CaSho1
# Method: as §1
# CaSla1-D1-D2 = molecular target: CaSla1-D1-D2
# Method: as §1
# CaSla1-D3 = molecular target: CaSla1-D3
# Method: as §1
# ScAbp1 = molecular target: ScAbp1
# Method: as §1
# ScBbc1 = molecular target: ScBbc1
# Method: as §1
# ScBem1-D1 = molecular target: ScBem1-D1
# Method: as §1
# ScBzz1-D1 = molecular target: ScBzz1-D1
# Method: as §1
# ScBzz1-D2 = molecular target: ScBzz1-D2
# Method: as §1
# ScCyk3 = molecular target: ScCyk3
# Method: as §1
# ScFus1 = molecular target: ScFus1
# Method: as §1
# ScHof1 = molecular target: ScHof1
# Method: as §1
# ScHse1 = molecular target: ScHse1
# Method: as §1
# ScLsb1 = molecular target: ScLsb1
# Method: as §1
# ScLsb2 = molecular target: ScLsb2
# Method: as §1
# ScLsb3 = molecular target: ScLsb3
# Method: as §1
# ScLsb4 = molecular target: ScLsb4
# Method: as §1
# ScMyo3 = molecular target: ScMyo3
# Method: as §1
# ScMyo5 = molecular target: ScMyo5
# Method: as §1
# ScNbp2 = molecular target: ScNbp2
# Method: as §1
# ScPex13 = molecular target: ScPex13
# Method: as §1
# ScRvs167 = molecular target: ScRvs167
# Method: as §1
# ScSho1 = molecular target: ScSho1
# Method: as §1
# ScSla1-D1-D2 = molecular target: ScSla1-D1-D2
# Method: as §1
# ScSla1-D3 = molecular target: ScSla1-D3
# Method: as §1
# SpAbp1-D1 = molecular target: SpAbp1-D1
# Method: as §1
# SpBbc1 = molecular target: SpBbc1
# Method: as §1
# SpBzz1-D1 = molecular target: SpBzz1-D1
# Method: as §1
# SpBzz1-D2 = molecular target: SpBzz1-D2
# Method: as §1
# SpCyk3 = molecular target: SpCyk3
# Method: as §1
# SpHof1 = molecular target: SpHof1
# Method: as §1
# SpHof1-2 = molecular target: SpHof1-2
# Method: as §1
# SpHof1-3 = molecular target: SpHof1-3
# Method: as §1
# SpHse1 = molecular target: SpHse1
# Method: as §1
# SpLsb1 = molecular target: SpLsb1
# Method: as §1
# SpLsb4 = molecular target: SpLsb4
# Method: as §1
# SpMyo1 = molecular target: SpMyo1
# Method: as §1
# SpNbp2 = molecular target: SpNbp2
# Method: as §1
# SpPex13 = molecular target: SpPex13
# Method: as §1
# SpRvs167 = molecular target: SpRvs167
# Method: as §1
# SpSla1-D1-D2 = molecular target: SpSla1-D1-D2
# Method: as §1
# SpSla1-D3 = molecular target: SpSla1-D3
# Method: as §1
binder,measurement,setting,value
NHSRSLFSLPGNQQS,SPOT peptide array binding signal intensity,CaNbp2,358
same,SPOT peptide array binding signal intensity,CaRvs167,54.7
same,SPOT peptide array binding signal intensity,CaRvs167-3,70.5
same,SPOT peptide array binding signal intensity,CaSho1,838
same,SPOT peptide array binding signal intensity,CaSla1-D1-D2,25.5
same,SPOT peptide array binding signal intensity,CaSla1-D3,23.8
same,SPOT peptide array binding signal intensity,ScAbp1,48
same,SPOT peptide array binding signal intensity,ScBbc1,0.75
same,SPOT peptide array binding signal intensity,ScBem1-D1,6.5
same,SPOT peptide array binding signal intensity,ScBzz1-D1,10
same,SPOT peptide array binding signal intensity,ScBzz1-D2,10.5
same,SPOT peptide array binding signal intensity,ScCyk3,29.5
same,SPOT peptide array binding signal intensity,ScFus1,595
same,SPOT peptide array binding signal intensity,ScHof1,3.5
same,SPOT peptide array binding signal intensity,ScHse1,2940
same,SPOT peptide array binding signal intensity,ScLsb1,2.75
same,SPOT peptide array binding signal intensity,ScLsb2,7
same,SPOT peptide array binding signal intensity,ScLsb3,4
same,SPOT peptide array binding signal intensity,ScLsb4,≤ 0
same,SPOT peptide array binding signal intensity,ScMyo3,29.5
same,SPOT peptide array binding signal intensity,ScMyo5,67.2
same,SPOT peptide array binding signal intensity,ScNbp2,104
same,SPOT peptide array binding signal intensity,ScPex13,≤ 0
same,SPOT peptide array binding signal intensity,ScRvs167,17
same,SPOT peptide array binding signal intensity,ScSho1,1120
same,SPOT peptide array binding signal intensity,ScSla1-D1-D2,90.5
same,SPOT peptide array binding signal intensity,ScSla1-D3,2.25
same,SPOT peptide array binding signal intensity,SpAbp1-D1,196
same,SPOT peptide array binding signal intensity,SpBbc1,5.5
same,SPOT peptide array binding signal intensity,SpBzz1-D1,28
same,SPOT peptide array binding signal intensity,SpBzz1-D2,2.5
same,SPOT peptide array binding signal intensity,SpCyk3,≤ 0
same,SPOT peptide array binding signal intensity,SpHof1,176
same,SPOT peptide array binding signal intensity,SpHof1-2,10.8
same,SPOT peptide array binding signal intensity,SpHof1-3,992
same,SPOT peptide array binding signal intensity,SpHse1,1960
same,SPOT peptide array binding signal intensity,SpLsb1,27.5
same,SPOT peptide array binding signal intensity,SpLsb4,20
same,SPOT peptide array binding signal intensity,SpMyo1,72.5
same,SPOT peptide array binding signal intensity,SpNbp2,125
same,SPOT peptide array binding signal intensity,SpPex13,7
same,SPOT peptide array binding signal intensity,SpRvs167,75
same,SPOT peptide array binding signal intensity,SpSla1-D1-D2,3
same,SPOT peptide array binding signal intensity,SpSla1-D3,13.5

# — the supplement of paper PMC4466140
